The subject of the first assay is Plasmodium falciparum. Put plainly: GSK_TCMDC: Inhibition of Plasmodium falciparum 3D7 in whole red blood cells, using parasite LDH activity as an index of growth. Test compounds present at 2uM. The class given is functional.
`N#Cc1ccc(-c2ccc(C(=O)NCCCCN3CCC(c4cc(Br)c5c(c4O)CCCC5)CC3)cc2)cc1` returned an Inhibition of 100%.
On the same count and under the same terms, the result for `COc1ccc2[nH]c(C)cc(=NN=Cc3cccc(F)c3)c2c1` reads 100%; that for `CC(C)c1ccc(CN2CCC(NC(=O)c3ccc(-c4ccccc4F)s3)CC2)cc1.O=C(O)C(F)(F)F`, 81%; that for `CN1CCc2cc(NS(=O)(=O)c3ccc(-c4ccc(Cl)s4)cc3)c(N3CCCCC3)cc2CC1.Cl`, 98%.
On the same count and under the same terms, the result for `CCN(CC)CCCN(CCCN(CC)CC)c1cc(C)nc(Nc2ccc(Cl)cc2)n1.O=C(O)C(=O)O` reads 100%; that for `COc1ccc(NC(=O)Nc2cccc(-c3cccc(-c4nc5ccccc5[nH]4)c3)c2)cc1`, 100%.
The same measure, in the same setting: then `O=C(Nc1cccnc1)c1cc(-c2cccnc2)nc2ccc(Cl)cc12`, with 97%; and `COc1ccc2nc(SC(C)C(=O)c3c[nH]c4ccccc34)[nH]c2c1` (stereo not given), with 100%.
In turn, `CCCOc1ccc2ccccc2c1CNCCCCCCNCc1c(OCCC)ccc2ccccc12.CS(=O)(=O)O` came in with an Inhibition of 94%.
`OC(CNCCCc1ccccc1)c1cc(OCc2ccccc2)cc(OCc2ccccc2)c1` (stereo not given): the Inhibition is reported as 93%.
The same measure, in the same setting: then `CCCNCc1ccc(-c2ccc(CN(Cc3cnc(C)cn3)C(=O)CC#N)cc2)nc1.O=C(O)C(F)(F)F`, with 92%.
The same measure, in the same setting: then `CCCCN1CCCN(Cc2cccc(NC(=O)c3ccc(-c4ccccc4)cc3)c2)CC1.O=C(O)C(F)(F)F`, with 92%; and `COc1cccc(CCc2c(CCNCCCCCCNCCc3ccccc3)ccc(OC)c2OC)c1.Cl`, with 100%.
For the compound `Nc1nc2c(ncn2COC(COCc2ccccc2)COCc2ccccc2)c(=O)[nH]1.Nc1nc2ncn(COC(COCc3ccccc3)COCc3ccccc3)c2c(=O)[nH]1`, the Inhibition was found to be 86%.
The same measure, in the same setting: the result for `O=C(O)C(F)(F)F.O=C1OC2(CN1CC1CCN(Cc3ccc(-n4ccnc4)cc3)C1)c1ccccc1-c1ccccc12` (stereo not given) reads 96%; that for `O=C(Nc1ccc(Br)cc1)N1CCC(n2c(-c3ccccc3)nc3cccnc32)CC1`, 90%; that for `COC(=O)c1ccc(-c2ccc(-c3cccnc3)cc2C)cc1`, 100%.
Still for that read-out and setting: the result for `N=C(N)NC(=O)Nc1cc(F)c(Cl)c(Br)c1` reads 100%; that for `O=C(NCCCCN1CCC(c2c[nH]c3ccccc23)CC1)c1sc(-c2ccc(C(F)(F)F)cc2)nc1CO`, 94%; that for `COc1cccc(CCc2cccc(CNC(C)=O)c2)c1`, 88%.
Still for that read-out and setting: then `COc1cc(CNC[C@@H](O)[C@H](Cc2ccccc2)NC(=O)c2cc(OC(C)C)cc(N3CCCCS3(=O)=O)c2)cc(OC)c1.Cl`, with 100%; and `COc1ccc(C(=O)CCc2ccc(O)cc2)cc1`, with 96%.
The compound `COc1ccc(Cl)c(CC2c3cc(O)c(Cl)cc3CCN2C)c1.Cl` (stereo not given) returned an Inhibition of 98%.
Consider `Br.CC1(C)NC(N)=NC(=N)N1OCCOc1ccc2ccccc2c1`, for which the Inhibition was determined as 93%.
Same read-out and setting: the result for `CN(C)c1cc2c(Nc3ccc4nc(Cc5ccccc5)[nH]c4c3)ncnc2cn1` [GW301888X] reads 85%.
On the same count and under the same terms, the result for `CCN(CC)CCCNc1cc[n+]([O-])c2cc3ccccc3cc12` reads 100%; that for `O=C(CC(=O)C(F)(F)F)c1ccc2c(c1)OCO2`, 96%.
The same measure, in the same setting: the result for `CCNC(=O)N[C@@H]1CN[C@@H](C#Cc2cc3c(Nc4ccc(OCc5cccc(F)c5)c(Cl)c4)ncnc3s2)C1` reads 85%; that for `Nc1cc2c(C3CCN(CC4CCN(C(=O)/C=C/c5ccc(Cl)c(Cl)c5)CC4)CC3)c[nH]c2cn1`, 100%; that for `CN(C)Cc1ccc(CN2CCN(CCOc3ccc(-c4ccc(Cl)cc4)cc3)CC2)o1`, 90%.
`COC(=O)c1noc(C)c1I` showed an Inhibition of 99%.
The same measure, in the same setting: the result for `Cc1cc(N2CCOCC2)nc(Nc2ccc(NC(=O)c3cccc4ccccc34)cc2)n1` reads 95%; that for `CC(CNCc1cn(Cc2cc(Br)cc(Br)c2)c2ccccc12)CNc1cc(=O)c2ccccc2[nH]1` (stereo not given), 100%; that for `CN(C)CC1CCCN1Cc1ccccc1-c1cnn(C)c(=O)c1Oc1ccc(F)cc1.O=C(O)C(F)(F)F` (stereo not given), 91%.
Compound `Cl.Oc1cccc(Nc2nc(NCC3CCCO3)c3ccccc3n2)c1` (stereo not given) displayed an Inhibition of 100%.
Still for that read-out and setting: then `Cc1cc(N(C)C)nc(Nc2ccc(NC(=O)CCc3ccccc3)cc2)n1`, with 100%; and `COc1cc2nccc(Nc3ccc(Oc4ccccc4)cc3)c2cc1OC.Cl`, with 100%.
On the same count and under the same terms, the result for `CCC(c1ccccc1)c1nn2c(-c3cccs3)nnc2s1` (stereo not given) reads 97%; that for `COc1cc(Cc2cnc(N)nc2N)cc(OCCNC(=O)OCc2ccccc2)c1OC`, 93%; that for `CCc1cc(-c2onc(C(F)(F)F)c2-c2ccccc2)c(O)cc1OC`, 98%.

The test system of the next assay is Plasmodium falciparum. Put plainly: GSK_TCMDC: Inhibition of Plasmodium falciparum Dd2 in whole red blood cells, using parasite LDH activity as an index of growth. Test compounds present at 2uM. Format: functional.
`N#Cc1ccc(-c2ccc(C(=O)NCCCCN3CCC(c4cc(Br)c5c(c4O)CCCC5)CC3)cc2)cc1` showed an Inhibition of 50%.
The same measure, in the same setting: the result for `COc1ccc2[nH]c(C)cc(=NN=Cc3cccc(F)c3)c2c1` reads 100%; that for `CC(C)c1ccc(CN2CCC(NC(=O)c3ccc(-c4ccccc4F)s3)CC2)cc1.O=C(O)C(F)(F)F`, 13%; that for `CN1CCc2cc(NS(=O)(=O)c3ccc(-c4ccc(Cl)s4)cc3)c(N3CCCCC3)cc2CC1.Cl`, 29%.
The same measure, in the same setting: then `CCN(CC)CCCN(CCCN(CC)CC)c1cc(C)nc(Nc2ccc(Cl)cc2)n1.O=C(O)C(=O)O`, with 7%.
As for `COc1ccc(NC(=O)Nc2cccc(-c3cccc(-c4nc5ccccc5[nH]4)c3)c2)cc1`, the Inhibition is recorded as 41%.
Compound `O=C(Nc1cccnc1)c1cc(-c2cccnc2)nc2ccc(Cl)cc12` gave an Inhibition of 50%.
On the same count and under the same terms, the result for `COc1ccc2nc(SC(C)C(=O)c3c[nH]c4ccccc34)[nH]c2c1` (stereo not given) reads 98%.
On the same count and under the same terms, the result for `CCCOc1ccc2ccccc2c1CNCCCCCCNCc1c(OCCC)ccc2ccccc12.CS(=O)(=O)O` reads 90%; that for `OC(CNCCCc1ccccc1)c1cc(OCc2ccccc2)cc(OCc2ccccc2)c1` (stereo not given), 85%.
On the same count and under the same terms, then `CCCNCc1ccc(-c2ccc(CN(Cc3cnc(C)cn3)C(=O)CC#N)cc2)nc1.O=C(O)C(F)(F)F`, with 0%; and `CCCCN1CCCN(Cc2cccc(NC(=O)c3ccc(-c4ccccc4)cc3)c2)CC1.O=C(O)C(F)(F)F`, with 8%.
`COc1cccc(CCc2c(CCNCCCCCCNCCc3ccccc3)ccc(OC)c2OC)c1.Cl`: the Inhibition is 69%.
Still for that read-out and setting: the result for `Nc1nc2c(ncn2COC(COCc2ccccc2)COCc2ccccc2)c(=O)[nH]1.Nc1nc2ncn(COC(COCc3ccccc3)COCc3ccccc3)c2c(=O)[nH]1` reads 57%; that for `O=C(O)C(F)(F)F.O=C1OC2(CN1CC1CCN(Cc3ccc(-n4ccnc4)cc3)C1)c1ccccc1-c1ccccc12` (stereo not given), 0%; that for `O=C(Nc1ccc(Br)cc1)N1CCC(n2c(-c3ccccc3)nc3cccnc32)CC1`, 86%.
The same measure, in the same setting: then `COC(=O)c1ccc(-c2ccc(-c3cccnc3)cc2C)cc1`, with 98%; and `N=C(N)NC(=O)Nc1cc(F)c(Cl)c(Br)c1`, with 50%.
Same read-out and setting: the result for `O=C(NCCCCN1CCC(c2c[nH]c3ccccc23)CC1)c1sc(-c2ccc(C(F)(F)F)cc2)nc1CO` reads 3%.
`COc1cccc(CCc2cccc(CNC(C)=O)c2)c1` showed an Inhibition of 0%.
In turn, `COc1cc(CNC[C@@H](O)[C@H](Cc2ccccc2)NC(=O)c2cc(OC(C)C)cc(N3CCCCS3(=O)=O)c2)cc(OC)c1.Cl` yielded an Inhibition of 94%.
Consider `COc1ccc(C(=O)CCc2ccc(O)cc2)cc1`, for which the Inhibition was 90%.
On the same count and under the same terms, then `COc1ccc(Cl)c(CC2c3cc(O)c(Cl)cc3CCN2C)c1.Cl` (stereo not given), with 72%.
`Br.CC1(C)NC(N)=NC(=N)N1OCCOc1ccc2ccccc2c1` registered an Inhibition of 96%.
With `CN(C)c1cc2c(Nc3ccc4nc(Cc5ccccc5)[nH]c4c3)ncnc2cn1` [GW301888X], the Inhibition worked out at 29%.
`CCN(CC)CCCNc1cc[n+]([O-])c2cc3ccccc3cc12` displayed an Inhibition of 3%.
As to `O=C(CC(=O)C(F)(F)F)c1ccc2c(c1)OCO2`, the Inhibition came to 0%.
Same read-out and setting: the result for `CCNC(=O)N[C@@H]1CN[C@@H](C#Cc2cc3c(Nc4ccc(OCc5cccc(F)c5)c(Cl)c4)ncnc3s2)C1` reads 27%.
On the same count and under the same terms, the result for `Nc1cc2c(C3CCN(CC4CCN(C(=O)/C=C/c5ccc(Cl)c(Cl)c5)CC4)CC3)c[nH]c2cn1` reads 94%; that for `CN(C)Cc1ccc(CN2CCN(CCOc3ccc(-c4ccc(Cl)cc4)cc3)CC2)o1`, 21%.
Still for that read-out and setting: the result for `COC(=O)c1noc(C)c1I` reads 2%; that for `Cc1cc(N2CCOCC2)nc(Nc2ccc(NC(=O)c3cccc4ccccc34)cc2)n1`, 11%.
With `CC(CNCc1cn(Cc2cc(Br)cc(Br)c2)c2ccccc12)CNc1cc(=O)c2ccccc2[nH]1` (stereo not given), the Inhibition is given as 50%.
`CN(C)CC1CCCN1Cc1ccccc1-c1cnn(C)c(=O)c1Oc1ccc(F)cc1.O=C(O)C(F)(F)F` (stereo not given) had an Inhibition of 19%.
On the same count and under the same terms, then `Cl.Oc1cccc(Nc2nc(NCC3CCCO3)c3ccccc3n2)c1` (stereo not given), with 87%.
On the same count and under the same terms, then `Cc1cc(N(C)C)nc(Nc2ccc(NC(=O)CCc3ccccc3)cc2)n1`, with 84%; and `COc1cc2nccc(Nc3ccc(Oc4ccccc4)cc3)c2cc1OC.Cl`, with 99%; and `CCC(c1ccccc1)c1nn2c(-c3cccs3)nnc2s1` (stereo not given), with 95%.
Same read-out and setting: then `COc1cc(Cc2cnc(N)nc2N)cc(OCCNC(=O)OCc2ccccc2)c1OC`, with 0%.
In turn, `CCc1cc(-c2onc(C(F)(F)F)c2-c2ccccc2)c(O)cc1OC` displayed an Inhibition of 73%.

As usually defined, the Inhibition is the drop in the measured response relative to a control, in per cent.

The values are drawn from ChEMBL document CHEMBL1157539, “Thousands of chemical starting points for antimalarial lead identification” (Nature, 2010).
